# In the library only some 6.3% were active in any assay of this set; here they are far more common.
# Spn DPM-DC inh: S. pneumoniae DPM-DC inhibition; calls only at 10 µM; AID 556; 65,000 compounds, 0.49% hits; purified DPM-DC, PK/LDH coupled NADH fluorescence;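 active = the 320 compounds with the highest percent inhibition in the single-dose primary screen, excluding strongly autofluorescent ones, cut at about 32% in these data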;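 also: kinetic rate of NADH fluorescence loss reporting ADP formed by the decarboxylase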
# Spn MK inh: inhibitors of Streptococcus pneumoniae mevalonate kinase; purified MK, PK/LDH-coupled NADH absorbance 340 nm; inhibition, % at 10 µM; AID 555; 65,000 compounds, 0.48% hits;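 active = ranked among the strongest by inhibition in the single 10 µM screen, a fixed top-ranked set picked for dose follow-up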
# A340 absorber: compounds absorbing at 340 nm; compound absorbance at 340 nm, fold over control; fold change at 10 µM; 65,000 tested, under 10 active; AID 708;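 active = at 10 µM dose, initial 340 nm absorbance at least 2 fold that of control wells; inactive = change under 2 fold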;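 also: initial absorbance extrapolated from kinetic A340 decline of NADH oxidation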
# Spn PMK inh: S. pneumoniae PMK inhibition | purified PMK, PK/LDH-coupled NADH absorbance 340 nm | inhibition, % at 10 µM | 65,000 compounds, 0.49% hits;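 active = top-ranked compounds by inhibition in the single 10 µM screen, taking a fixed number of the strongest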;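 also: 0% = full reaction with DMSO carrier and 100% = background rate without enzyme reaction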
# NADH enzymes: blocks coupling enzymes of NAD/NADH assays | coupled PK/LDH NADH assays, four targets | IC50, µM (top dose mostly 10 µM), without a hit: top-dose inhibition | 65,000 compounds, 0.02% hits | AID 774;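 active = single-dose screening hits from any of four coupled enzyme assays that gave an IC50 when retested across doses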;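 also: the DPM-DC format reads NADH fluorescence rather than 340 nm absorbance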
# Autofluor 339: intrinsic fluorescence of library compounds, ex339/em460 – biochemical, MLSMR library, data from DPM-DC assay, artefact control, profiling panel; compound autofluorescence, ex339/em460 nm, NADH buffer; hits give high values; 1 = no-compound wells, NADH background; 65,000 compounds, 5.5% hits; AID 709; fluorescence fold increase at 10 µM;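 active = at 10 µM, mean starting fluorescence two-fold or more over control wells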;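 also: signal is the first read of a kinetic run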
# Active calls of the source: *; i = inactive; . = no result given; + = active, no number.
SMILES,Spn DPM-DC inh,Spn MK inh,A340 absorber,Spn PMK inh,NADH enzymes,Autofluor 339
Cc1nnc2ccc(N3CCC(C(N)=O)(N4CCCCC4)CC3)nn12,i,1.0,1.05,0.0,0.0%,1.04
Cc1ccc(-n2c(=O)[nH]cc(C(=O)Nc3ccc4c(c3)OCO4)c2=O)cc1C,i,7.0,1.01,1.0,4.0%,1.03
Cc1ccc2c(c1)c1ncnc(N3CCC4(CC3)OCCO4)c1n2C,.,13.0,1.05,4.0,9.0%,3.71*
CCOC(=O)N1CCC(NC(=O)c2cn(-c3ccc(OC)cc3)c(=O)c3ccccc23)CC1,i,10.0,1.04,16.0,9.0%,1.2
CCOC(=O)c1c(C)c(C(=O)Nc2cc(F)ccc2F)c(C)n1C,i,7.0,0.98,9.0,7.0%,0.97
Nc1c(S(=O)(=O)c2cccs2)c2nc3ccccc3nc2n1CC1CCCO1 (configuration not stated),.,9.0,1.01,10.0,4.0%,3.05*
NC(=O)Nc1ccc(Oc2c(F)c(F)c(F)c(F)c2F)cc1,i,9.0,1.01,0.0,3.0%,1.09
Cn1c2ccccc2c2cc(C(=O)OCC(=O)N3CC(=O)Nc4ccccc43)sc21,.,0.0,1.17,13.0,7.0%,2.1*
Cc1cc(=O)oc2cc(NC(=O)CCCC(=O)O)ccc12,.,5.0,1.04,11.0,8.0%,5*
O=C(COc1cnc2ccccc2n1)NCCC1=CCCCC1,+,2.0,1.07,11.0,16.0%,1.99
CCOCCCNC(=O)C1CCN(S(=O)(=O)N(CC(C)C)CC(C)C)CC1,i,0.0,0.96,26.0*,4.0%,1.02
CCn1c(COc2ccc(C)cc2)nnc1SCC(=O)Nc1ccc2c(c1)OCCO2,i,3.0,1.01,5.0,3.0%,2.02*
CCCC(=O)Nc1ccc(-c2nc3cc(C)c(C)cc3o2)c(O)c1,.,10.0,1.17,7.0,9.0%,2.18*
CC(C)c1nc2sc3c(SCC(=O)NCc4ccco4)ncnc3c2c2c1CCC2,i,11.0,1.1,0.0,4.0%,1.14
O=C(c1cnn2c(C(F)F)cc(-c3ccccc3)nc12)N1CCSCC1,i,11.0,1.07,7.0,7.0%,1.19
CC1CN(C(=O)c2cnn3c(C(F)F)cc(-c4ccccc4)nc23)CC(C)O1 (configuration not stated),i,5.0,1.09,9.0,5.0%,1.79
COc1cc(-n2c(C)nc3cc(C(=O)N4CCOCC4)ccc32)cc(OC)c1OC,i,0.0,1.01,18.0,6.0%,1.09
O=C(Nc1ccccc1C(=O)Nc1ccccc1C(=O)NCc1ccco1)c1ccco1,i,8.0,1.13,0.0,5.0%,2.31*
Cc1c(-c2ccccc2)c(P(=O)(N2CCOCC2)N2CCOCC2)c2ccccn12,.,0.0,1.04,12.0,6.0%,5*
CCOC(=O)c1ccc(NC(=O)CSc2nc(C)nc3c2c(=O)n(C)c(=O)n3C)cc1,i,3.0,1.04,0.0,1.0%,1.11
COCCn1nnnc1C(c1cc2ccc(C)cc2[nH]c1=O)N(Cc1ccco1)Cc1cccs1 (configuration not stated),i,.,1.08,8.0,5.0%,1.26
Cc1cc(NCCCN2CCOCC2)n2nc(C)c(-c3ccc(F)cc3)c2n1,i,0.0,1.09,25.0*,8.0%,1.58
OCCN(CCO)c1nc(N2CCCCC2)c2nc(N(CCO)CCO)nc(N3CCCCC3)c2n1,.,4.0,1,2.0,3.0%,2.25*
Cc1oc2ncnc(N)c2c1C,i,11.0,0.98,10.0,7.0%,1.2
O=C(c1cc2c(ccc3ccccc32)oc1=O)N1CCN(CCO)CC1,.,2.0,1.1,5.0,4.0%,2.15*
SMILES,Spn DPM-DC inh,Spn MK inh,A340 absorber,Spn PMK inh,NADH enzymes,Autofluor 339
COc1ccc(OC)c(S(=O)(=O)N2CCCc3ccccc32)c1,i,0.0,1.03,0.0,0.0%,1.14
C1CCC(c2nn3c(-c4n[nH]c5c4CCC5)nnc3s2)CC1,i,6.0,1,13.0,6.0%,1.12
CCC(C)(C)n1nnnc1C(c1cc2cc(C)ccc2[nH]c1=O)N1CCCC1 (configuration not stated),i,15.0,1.03,11.0,7.0%,1.42
O=C(OCCCCN1C(=O)c2ccccc2C1=O)c1n[nH]c2ccccc12,i,3.0,1.01,11.0,2.0%,1.03
O=P(C1=C(N2CCOCC2)/C(=C\c2ccccc2)CC1)(N1CCOCC1)N1CCOCC1,i,1.0,1.12,16.0,8.0%,1.23
CC(=O)Nc1ccc2nc(-c3cccnc3)[nH]c2c1,i,8.0,1.06,0.0,4.0%,1.34
